The values below come from PubChem BioAssay (Tox21).

A short description of assay [1]: qHTS assay to identify aromatase inhibitors - cell viability counter screen (AID 743084).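 Also: cells stimulated with testosterone during compound exposure; nearly all actives have a fitted effect of over 55% in size.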
In assay [2] the target is Aryl hydrocarbon receptor (Homo sapiens) (UniProt P35869). The assay is described as follows: qHTS assay to identify small molecule that activate the aryl hydrocarbon receptor (AhR) signaling pathway (AID 743085). Also: nearly all actives have a fitted effect of over 15% in size. Also: potency is read from the fitted curve at half-maximal effect.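 As to activation: HG2L7.5c1 human HepG2 liver cells with stably integrated DRE-driven firefly reporter; series mostly up to about 70 µM.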 An outline of the steps:
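Luminescence (ONE-Glo) from a dioxin-responsive-element luciferase reporter in HG2L7.5c1 HepG2 cells after 24 hr compound exposure at 37C; viability measured by CellTiter-Fluor fluorescence beforehand.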

Assay [3] is described as follows: qHTS assay to identify small molecule antagonists of the peroxisome proliferator-activated receptor gamma (PPARg) signaling pathway - cell viability counter screen (AID 743194). Also: nearly all actives have a fitted effect of over 55% in size. The conditions noted are these: Potency: co-treated with 50 nM rosiglitazone unless noted. The gist of the method: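 Cytotoxicity counter screen in PPARg-bla HEK293H cells, same wells as reporter assay. Compounds plus 50 nM rosiglitazone (final) for 17 h at 37 C, then viability read by CellTiter-Glo luminescence.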

Assay [4] is described as follows: qHTS assay for small molecule agonists of the antioxidant response element (ARE) signaling pathway (AID 743202; active = well fitted activation curve with a large enough effect in the signal ratio in the repeat runs, not every such curve was filed as active; the % refers to the signal ratio). The gist of the method: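 ARE-bla HepG2 cells (beta-lactamase reporter under the antioxidant response element), plated 5 hours, then exposed to compounds 16 hours at 37 C. LiveBLAzer B/G FRET substrate added for 2 hours at room temperature; fluorescence intensity read.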

Assay [5] in a line: qHTS assay for small molecule agonists of the antioxidant response element (ARE) signaling pathway - cell viability counter screen (AID 743203; calls by dose curve; also: nearly all actives have a fitted effect of over 55% in size). An outline of the steps: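 Following 16 hrs of compound treatment at 37C, HepG2 cells with an ARE-controlled beta-lactamase gene were lysed with CellTiter-Glo. Luminescence was read after 30 min at room temperature.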
Assay [6] can be described thus: qHTS assay for small molecule activators of the heat shock response signaling pathway - cell viability counter screen (AID 743209). Also: nearly all actives have a fitted effect of over 50% in size. The gist of the method: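 Readout: CellTiter-Glo luminescence, 30 min at room temperature. System: HSE-bla HeLa cells, 1500/well, plated overnight. Treatment: compounds in DMSO, 5 h at 37 C.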
Assay [7] in a line: qHTS assay for small molecule activators of the heat shock response signaling pathway (AID 743210; active = well fitted activation curve with a large enough effect in the signal ratio in the repeat runs, with a control signal flat, not every such curve was filed as active; the % refers to the signal ratio; also: series mostly up to about 63 µM). An outline of the steps:
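HSE-bla HeLa cells (beta-lactamase reporter under heat shock response elements), plated overnight, then exposed to compounds 5 h at 37 C; LiveBLAzer B/G FRET substrate added, 2.5 h at room temperature, fluorescence intensity read.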

A short description of assay [8]: qHTS assay to identify small molecule agonists of the peroxisome proliferator-activated receptor delta (PPARd) signaling pathway - cell viability counter screen (AID 743211). Also: nearly all actives have a fitted effect of over 55% in size. An outline of the steps:
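Viability was measured as CellTiter-Glo luminescence (30 min, room temperature) in the same wells as the beta-lactamase readout. GeneBLAzer PPARd UAS-bla HEK293H cells received compound after 5 h plating and were incubated 17 h at 37 C.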

Assay [9] addresses Peroxisome proliferator-activated receptor delta (Homo sapiens) (UniProt Q03181). The assay is described as follows: qHTS assay to identify small molecule agonists of the peroxisome proliferator-activated receptor delta (PPARd) signaling pathway (AID 743212; calls by dose curve). An outline of the steps: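 GeneBLAzer UAS-bla HEK293H cells carrying a PPARδ construct were exposed to compounds at 37 °C. Beta-lactamase activity was read by FRET fluorescence after 2 h at room temperature with LiveBLAzer B/G substrate.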

For assay [10] the target is unchanged. The assay is described as follows: qHTS assay to identify small molecule antagonists of the peroxisome proliferator-activated receptor delta (PPARd) signaling pathway (AID 743215; active = well fitted inhibition curve with a large enough effect in the signal ratio in the repeat runs, not every such curve was filed as active; the % refers to the signal ratio;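 also: cells stimulated with agonist L165041 at 300 nM final during compound exposure; series mostly up to about 62 µM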). The gist of the method: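 HEK293H UAS-bla, PPARd; agonist L165041 300 nM final with cpd in DMSO; 37 C 17 h; FRET substrate, RT 2 h; fluorescence intensity.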
The target of assay [11] is Bile acid receptor (Homo sapiens) (UniProt Q96RI1). Kind of assay: qHTS assay to identify small molecule antagonists of the farnesoid-X-receptor (FXR) signaling pathway (AID 743217; active = well fitted inhibition curve with a large enough effect in the signal ratio in the repeat runs, not every such curve was filed as active; the % refers to the signal ratio). The gist of the method: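 GeneBLAzer FXR-UAS-bla HEK 293T, CDCA-stimulated (50 uM final). Compound treatment 16 h, 37 °C. Detection: beta-lactamase cleavage of B/G FRET substrate, fluorescence.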
Chain of Bile acid receptor (Homo sapiens) (Q96RI1 whole entry, looked up): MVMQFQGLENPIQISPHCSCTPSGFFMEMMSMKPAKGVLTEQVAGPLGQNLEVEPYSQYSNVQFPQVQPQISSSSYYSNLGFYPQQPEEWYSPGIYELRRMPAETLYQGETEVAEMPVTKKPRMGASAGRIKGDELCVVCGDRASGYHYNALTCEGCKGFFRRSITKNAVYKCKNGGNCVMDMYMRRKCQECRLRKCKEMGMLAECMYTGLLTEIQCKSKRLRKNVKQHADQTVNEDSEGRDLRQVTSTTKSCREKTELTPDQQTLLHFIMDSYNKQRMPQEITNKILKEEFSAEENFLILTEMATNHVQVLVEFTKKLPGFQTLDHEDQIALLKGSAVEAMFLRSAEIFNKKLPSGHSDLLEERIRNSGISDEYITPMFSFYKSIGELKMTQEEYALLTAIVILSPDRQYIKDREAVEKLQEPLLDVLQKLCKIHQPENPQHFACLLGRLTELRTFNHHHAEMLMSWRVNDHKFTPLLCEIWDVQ

Assay [12] can be described thus: qHTS assay to identify small molecule agonists of the farnesoid-X-receptor (FXR) signaling pathway - cell viability counter screen (AID 743218). Also: nearly all actives have a fitted effect of over 45% in size. An outline of the steps: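 Parallel cytotoxicity test: compound-treated (16 h, 37 C) HEK 293T FXR-bla reporter cells were lysed with CellTiter-Glo and luminescence recorded.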
Assay [13] addresses Bile acid receptor (Homo sapiens) (UniProt Q96RI1). The assay is described as follows: qHTS assay to identify small molecule agonists of the farnesoid-X-receptor (FXR) signaling pathway (AID 743220; active = well fitted activation curve with a large enough effect in the signal ratio in the repeat runs, not every such curve was filed as active; the % refers to the signal ratio). The gist of the method:
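Beta-lactamase reporter under UAS control in GeneBLAzer FXR HEK 293T cells (5000/well) measured with LiveBLAzer FRET substrate after 2 h at room temperature. Compound exposure lasted 16 h at 37C.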

The nature of assay [14]: qHTS assay to identify small molecule antagonists of the farnesoid-X-receptor (FXR) signaling pathway - cell viability counter screen (AID 743221; active = well fitted cell-killing curve with a large enough effect in the repeat runs, not every such curve was filed as active; also: nearly all actives have a fitted effect of over 50% in size). An outline of the steps: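 Cytotoxicity counter screen run in the FXR-bla reporter wells: HEK 293T cells exposed to compound with 50 uM (final) chenodeoxycholic acid for 16 h, 37 C, then viability measured by CellTiter-Glo luminescence after 30 min, room temperature.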

The target of assay [15] is Vitamin D3 receptor (Homo sapiens) (UniProt P11473). The assay is described as follows: qHTS assay to identify small molecule agonists of the vitamin D receptor (VDR) signaling pathway (AID 743222; calls by dose curve). The gist of the method:
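In VDR-bla cells, compound-induced beta-lactamase expression is quantified by FRET substrate fluorescence. Treatment lasts 16 h at 37C; substrate develops 2 h at room temperature.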

The target is the same in assay [16]. The assay is described as follows: qHTS assay to identify small molecule antagonists of the vitamin D receptor (VDR) signaling pathway (AID 743223; active = well fitted inhibition curve with a large enough effect in the signal ratio in the repeat runs, not every such curve was filed as active; the % refers to the signal ratio). An outline of the steps:
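Antagonist mode: compound added to VDR-bla cells alongside agonist 1alpha,25-dihydroxyvitamin D3 (3 nM final), incubation 16 h at 37C. Read-out is LiveBLAzer FRET fluorescence, 2 h at room temperature.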

The nature of assay [17]: qHTS assay to identify small molecule that activate the aryl hydrocarbon receptor (AhR) signaling pathway - cell viability counter screen (AID 743086).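 Also: HepG2 liver cells carrying the AhR DRE luciferase reporter; series mostly up to about 70 µM; nearly all actives have a fitted effect of over 45% in size.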 The gist of the method: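 HepG2-AhR-luc (HG2L7.5c1) cells, 4000/well, treated 24 h at 37 C with compound; viability measured as CellTiter-Fluor fluorescence after 30 min in the same wells as the luciferase read.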
Assay [18] addresses Peroxisome proliferator-activated receptor gamma (Homo sapiens) (UniProt P37231). Kind of assay: qHTS assay to identify small molecule agonists of the peroxisome proliferator-activated receptor gamma (PPARg) signaling pathway (AID 743094; active = well fitted activation curve with a large enough effect in the signal ratio in the repeat runs, not every such curve was filed as active; the % refers to the signal ratio). An outline of the steps:
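Compounds dissolved in DMSO were added to PPARg UAS-bla HEK293H cells for 17 h at 37C, and reporter expression was quantified by fluorescence intensity after 1 h with LiveBLAzer B/G FRET substrate.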

Assay [19] has the same target. The assay is described as follows: qHTS assay to identify small molecule antagonists of the peroxisome proliferator-activated receptor gamma (PPARg) signaling pathway (AID 743191; calls by dose curve; also: nearly all actives have a fitted effect of over 30% in size; also: potency is read from the fitted curve at half-maximal effect). The gist of the method: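 GeneBLAzer PPARg UAS-bla HEK293H cells, 5 h post-plating, exposed to compounds 17 h at 37C. LiveBLAzer B/G FRET substrate added for 1 h at room temperature; beta-lactamase reporter read by fluorescence intensity.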

Assay [20] is described as follows: qHTS assay to identify small molecule antagonists of the peroxisome proliferator-activated receptor delta (PPARd) signaling pathway - cell viability counter screen (AID 743213). Also: nearly all actives have a fitted effect of over 50% in size. The gist of the method: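 HEK293H PPARd UAS-bla cells, 5 h pre-incubation, compound + L165041 300 nM final, 17 h 37 C; B/G FRET substrate 2 h RT; then CellTiter-Glo 30 min RT, luminescence.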

Structures are written as SMILES. Where “and” joins values, the source holds several entries; their conditions need not be identical. Equal entries are not always repeated. Records with an inconclusive call do not appear. Calls of active or inactive are those of the source. Unless noted, calls follow the shape of the dose curve; as a rule, active = well fitted curve in the direction sought with a large enough effect in the repeat runs; inconclusive = weak or mixed curves; inactive = no such curve, though single readings can be large; an effect the other way counts as inactive or inconclusive.

Chain of Vitamin D3 receptor (Homo sapiens) (P11473 whole entry, looked up): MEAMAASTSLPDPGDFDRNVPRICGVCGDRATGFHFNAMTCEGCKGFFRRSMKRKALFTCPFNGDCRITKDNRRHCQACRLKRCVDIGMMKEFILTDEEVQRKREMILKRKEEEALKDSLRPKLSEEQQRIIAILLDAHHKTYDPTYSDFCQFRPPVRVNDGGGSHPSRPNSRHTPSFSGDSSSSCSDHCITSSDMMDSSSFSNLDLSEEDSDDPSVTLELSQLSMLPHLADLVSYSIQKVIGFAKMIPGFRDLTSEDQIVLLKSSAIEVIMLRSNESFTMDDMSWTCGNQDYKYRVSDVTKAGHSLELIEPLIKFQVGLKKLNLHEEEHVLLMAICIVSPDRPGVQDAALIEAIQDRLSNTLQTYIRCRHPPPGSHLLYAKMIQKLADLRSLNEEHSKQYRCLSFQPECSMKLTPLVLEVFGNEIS
Chain of Aryl hydrocarbon receptor (Homo sapiens) (P35869 whole entry, looked up): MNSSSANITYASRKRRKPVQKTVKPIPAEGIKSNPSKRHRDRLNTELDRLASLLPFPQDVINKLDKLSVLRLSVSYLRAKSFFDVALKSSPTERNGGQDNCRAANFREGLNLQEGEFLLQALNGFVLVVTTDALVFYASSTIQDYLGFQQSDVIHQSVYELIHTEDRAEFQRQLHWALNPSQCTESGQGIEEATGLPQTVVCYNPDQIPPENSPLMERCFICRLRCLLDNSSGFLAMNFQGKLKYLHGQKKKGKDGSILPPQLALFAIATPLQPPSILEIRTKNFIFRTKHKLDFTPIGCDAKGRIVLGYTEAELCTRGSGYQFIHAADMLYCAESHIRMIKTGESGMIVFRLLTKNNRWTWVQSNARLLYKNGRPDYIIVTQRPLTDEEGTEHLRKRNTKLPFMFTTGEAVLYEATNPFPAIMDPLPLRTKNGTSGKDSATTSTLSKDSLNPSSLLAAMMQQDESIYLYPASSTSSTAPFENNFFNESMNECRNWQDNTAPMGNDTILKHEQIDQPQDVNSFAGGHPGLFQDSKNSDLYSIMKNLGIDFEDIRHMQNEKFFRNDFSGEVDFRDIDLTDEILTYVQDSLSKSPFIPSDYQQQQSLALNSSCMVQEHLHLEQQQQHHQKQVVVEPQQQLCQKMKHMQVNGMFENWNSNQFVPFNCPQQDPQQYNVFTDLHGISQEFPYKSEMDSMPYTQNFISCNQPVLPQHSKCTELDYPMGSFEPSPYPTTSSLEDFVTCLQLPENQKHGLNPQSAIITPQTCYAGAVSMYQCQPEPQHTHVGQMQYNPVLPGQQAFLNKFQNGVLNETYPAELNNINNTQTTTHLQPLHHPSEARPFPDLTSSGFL
Chain of Peroxisome proliferator-activated receptor gamma (Homo sapiens) (P37231 whole entry, looked up): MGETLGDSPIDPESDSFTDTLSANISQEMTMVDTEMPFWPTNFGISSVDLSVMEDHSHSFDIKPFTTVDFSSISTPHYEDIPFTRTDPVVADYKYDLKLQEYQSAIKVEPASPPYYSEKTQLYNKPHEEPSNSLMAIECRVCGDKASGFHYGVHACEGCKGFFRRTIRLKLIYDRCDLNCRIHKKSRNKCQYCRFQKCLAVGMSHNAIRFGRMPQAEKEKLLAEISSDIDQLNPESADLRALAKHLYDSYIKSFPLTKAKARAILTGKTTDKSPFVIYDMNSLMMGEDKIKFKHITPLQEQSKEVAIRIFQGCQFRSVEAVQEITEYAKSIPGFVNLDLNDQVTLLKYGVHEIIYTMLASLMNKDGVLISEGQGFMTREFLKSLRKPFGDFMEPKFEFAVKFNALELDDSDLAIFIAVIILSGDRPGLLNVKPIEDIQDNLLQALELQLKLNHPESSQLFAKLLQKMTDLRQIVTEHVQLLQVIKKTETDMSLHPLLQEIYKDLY
Chain of Peroxisome proliferator-activated receptor delta (Homo sapiens) (Q03181 whole entry, looked up): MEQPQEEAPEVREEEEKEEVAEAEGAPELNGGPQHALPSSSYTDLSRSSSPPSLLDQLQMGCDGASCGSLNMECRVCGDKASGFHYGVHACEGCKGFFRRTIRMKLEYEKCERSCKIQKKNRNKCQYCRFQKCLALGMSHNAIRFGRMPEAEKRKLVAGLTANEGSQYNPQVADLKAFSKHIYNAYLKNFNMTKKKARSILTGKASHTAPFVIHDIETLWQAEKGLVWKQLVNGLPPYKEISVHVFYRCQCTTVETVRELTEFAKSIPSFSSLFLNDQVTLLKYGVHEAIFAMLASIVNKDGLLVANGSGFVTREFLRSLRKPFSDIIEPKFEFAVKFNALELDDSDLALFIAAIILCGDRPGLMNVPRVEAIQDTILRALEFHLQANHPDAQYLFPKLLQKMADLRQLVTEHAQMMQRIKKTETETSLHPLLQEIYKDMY

On to `CCOC(=O)c1ccc(O)cc1`, for which the Potency entry in [1], in assay [2], in [3], in [4], in assay [5] and in assay [6] was “inactive” in each case. Further, the Potency entry in [7], in assay [8], in assay [9], in assay [10], in assay [11] and in assay [12] was “inactive” in each case. For the same compound, the Potency entry in assay [13], in assay [14] and in assay [16] was “inactive” each time. In assay [15], the result was inactive.

In the case of `COc1c2ccoc2cc2oc(=O)ccc12`, the Potency entry in [1], in assay [17], in assay [18], in assay [19], in [3] and in [4] was “inactive” each time. For the same compound, the Potency entry in assay [5], in assay [6], in assay [7], in [8], in assay [20] and in assay [12] was “inactive” throughout. Besides, the Potency entry in assay [14] and in assay [16] was “inactive” throughout. Besides, the compound was classed as inactive in assay [15].

As for `CC1(C)[C@@H](O[C@H]2O[C@H](C(=O)O)[C@@H](O)[C@H](O)[C@H]2O[C@@H]2O[C@H](C(=O)O)[C@@H](O)[C@H](O)[C@H]2O)CC[C@]2(C)[C@H]3C(=O)C=C4[C@@H]5C[C@@](C)(C(=O)O)CC[C@]5(C)CC[C@@]4(C)[C@]3(C)CC[C@@H]12`, the Potency result in assay [1], in assay [2], in assay [3], in [4], in assay [5] and in assay [6] was “inactive” throughout. For the same compound, the Potency result in assay [8], in [20], in assay [12], in assay [14] and in assay [16] was “inactive” throughout. In addition, the compound was called inactive in assay [15].

As to `NCCNCCNCCN`, the Potency result in assay [17], in assay [3], in assay [4], in assay [5], in assay [6] and in assay [8] was “inactive” in each case. Moreover, the Potency result in assay [11], in assay [12], in assay [13], in [14] and in assay [16] was “inactive” throughout. Moreover, the call in [15] was inactive.

For the compound `CO[Si](CCCNCCN)(OC)OC`, the Potency result in [1], in assay [17], in [18], in [19], in assay [3] and in assay [4] was “inactive” each time. Also, the Potency entry in [5], in [6], in assay [7], in assay [8], in [9] and in assay [20] was “inactive” in each case. For the same compound, the Potency entry in [10], in assay [12], in assay [14] and in [16] was “inactive” throughout. Also, the outcome in [15] was inactive.

In the case of `CCCCCCCCCCCCCC(=O)O`, the Potency entry in assay [1], in [2], in assay [18], in assay [3], in assay [4] and in [5] was “inactive” throughout. Besides, the Potency result in [6], in [8], in [20], in assay [11], in assay [12] and in assay [13] was “inactive” each time. Moreover, the Potency result in assay [14] and in assay [16] was “inactive” in each case. In assay [15], the compound was classed as inactive.

With `O=C(c1ccccc1)c1ccc(O)c(O)c1O`, the Potency entry in [1], in assay [2], in [18], in assay [3], in assay [5] and in [6] was “inactive” throughout. Besides, the Potency result in [7], in assay [8], in assay [9], in assay [12], in assay [14] and in assay [16] was “inactive” each time. In [15], the outcome was inactive.

For `CN1Cc2c(N)cccc2C(c2ccccc2)C1` (stereo not given), the Potency result in [2], in assay [3], in [4], in assay [5], in assay [6] and in assay [7] was “inactive” in each case. In addition, the Potency entry in [8], in [9], in [20], in assay [10], in assay [12] and in [14] was “inactive” in each case.

On to `NC(=O)NC(N)=O`, for which the Potency result in assay [1], in [2], in assay [18], in assay [19], in assay [4] and in assay [5] was “inactive” in each case. Also, the Potency entry in assay [6], in assay [7], in assay [8], in [9], in [20] and in assay [10] was “inactive” in each case. For the same compound, the Potency entry in [12] and in [14] was “inactive” each time.

As to `COc1cc(NC(=O)CC(C)=O)c(OC)cc1Cl`, the Potency entry in [1], in assay [18], in [3], in assay [5], in assay [6] and in assay [8] was “inactive” in each case. In addition, the Potency result in [9], in assay [20], in assay [12] and in assay [14] was “inactive” in each case. The Potency was 24.4 µM (active) and 686 nM (active) in [2]; 19.5 µM (active) in assay [19].

For `CCOC(=O)CC(=O)OCC`, the Potency result in assay [3], in assay [4], in assay [5], in assay [6], in assay [7] and in assay [8] was “inactive” in each case. For the same compound, the Potency result in [9], in assay [10], in assay [11], in [12], in assay [13] and in assay [14] was “inactive” throughout. Moreover, the Potency result in assay [16] is “inactive”. For the same compound, in assay [15], the compound was classed as inactive.

As for `O=C1C(N(CO)C(=O)NCO)N(CO)C(=O)N1CO` (stereo not given), the Potency result in [1], in [2], in assay [18], in [3], in assay [4] and in assay [5] was “inactive” each time. Moreover, the Potency result in assay [6], in [8], in assay [20], in assay [12], in [14] and in assay [16] was “inactive” each time. Moreover, the compound was called inactive in assay [15].
